Measurements as given in PubChem BioAssay (NCI).
This is part of a sample that, as a whole, favours compounds with a hit. Of some 79,000 tested, about 15% had one in any assay. Unmarked numbers belong to inactive results. Calls of active or inactive are those of the source. No stated cut-off is given here; in the data, active means growth inhibition above about 70%; inactive means the rest.

Tests used:
[1] = NCI Yeast Anticancer Drug Screen. Data for the rad50 strain (AID 155);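 further: 0% = growth of vehicle-only cultures of the same strain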; details: S. cerevisiae rad50 strain growth inhibition, hits give high values
Summary of the method: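 Relative growth inhibition (compound vs vehicle) was measured in yeast with a defined repair-gene alteration.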

[2] = NCI Yeast Anticancer Drug Screen. Data for the mec2-1 strain (AID 157); details: S. cerevisiae mec2-1 strain, hits give high values
Summary of the method: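 Compounds were applied to mec2-1 yeast cells. Their growth was then compared with that of vehicle-treated cultures to give growth inhibition.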

[3] = NCI Yeast Anticancer Drug Screen. Data for the sgs1 mgt1 strain (AID 161);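 further: 0% = growth of cultures given vehicle only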; details: S. cerevisiae sgs1 mgt1 strain, hits give high values
Summary of the method: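 Yeast cells carrying a defined DNA-repair defect were exposed to test compounds. Growth inhibition was measured relative to vehicle-treated controls.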

[4] = NCI Yeast Anticancer Drug Screen. Data for the cln2 rad14 strain (AID 165);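 further: 0% = growth equal to vehicle treated cultures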; details: S. cerevisiae cln2 rad14 strain, hits give high values
Summary of the method: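 Strain: cln2 rad14 yeast, altered in cell cycle control and DNA damage repair. Read-out: growth inhibition vs vehicle.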

[5] = NCI Yeast Anticancer Drug Screen. Data for the bub3 strain (AID 167); details: S. cerevisiae bub3 mutant strain, hits give high values
Summary of the method: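 Screening used yeast with an engineered genetic alteration affecting cell cycle control. Compound-exposed cultures were compared with vehicle cultures, and reduced growth was taken as inhibition.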

[6] = NCI Yeast Anticancer Drug Screen. Data for the mlh1 rad18 strain (AID 175); details: S. cerevisiae mlh1 rad18 strain growth inhibition, hits give high values
Summary of the method: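 A repair-deficient yeast strain is exposed to test compound, and growth is scored relative to vehicle-treated controls.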

[7] = at 5.0 µM (retest, dose inferred, filed as 0.5)
[8] = at 50.0 µM (retest, dose inferred, filed as 5.0)

Compound: CC(=O)[O-].O=C(N/N=C/c1ccccc1[O-])c1ccccc1.[Zn+2]
- growth inhibition [1, 7]: -3%
- growth inhibition [1, 8]: 61%
- growth inhibition ([1]; at 50.0 µM): -2.05%
- growth inhibition [2, 7]: 6%
- growth inhibition [2, 8]: 89% (active)
- growth inhibition ([2]; at 50.0 µM): 14.6%
- growth inhibition [3, 7]: 1%
- growth inhibition [3, 8]: 86% (active)
- growth inhibition ([3]; at 50.0 µM): 55.8%
- growth inhibition [4, 7]: -5%
- growth inhibition [4, 8]: 32%
- growth inhibition ([4]; at 50.0 µM): -16.9%
- growth inhibition [5, 7]: -10%
- growth inhibition [5, 8]: 70% (active)
- growth inhibition ([5]; at 50.0 µM): 0.3%
- growth inhibition [6, 7]: 9%
- growth inhibition [6, 8]: 91% (active)
- growth inhibition ([6]; at 50.0 µM): 32%

Compound: O=C(OCc1ccccc1CN1CCOCC1)c1ccc(Br)cc1
- growth inhibition [1, 7]: -30%
- growth inhibition [1, 8]: 29%
- growth inhibition ([1]; at 50.0 µM): 77.3% (active)
- growth inhibition [2, 7]: -2%
- growth inhibition [2, 8]: -2%
- growth inhibition ([2]; at 50.0 µM): 74.5% (active)
- growth inhibition [3, 7]: -2%
- growth inhibition [3, 8]: 77% (active)
- growth inhibition ([3]; at 50.0 µM): 93.7% (active)
- growth inhibition [4, 7]: -1%
- growth inhibition [4, 8]: -7%
- growth inhibition ([4]; at 50.0 µM): 51.9%
- growth inhibition [5, 7]: 2%
- growth inhibition [5, 8]: 41%
- growth inhibition ([5]; at 50.0 µM): 92.1% (active)
- growth inhibition [6, 7]: 4%
- growth inhibition [6, 8]: 36%
- growth inhibition ([6]; at 50.0 µM): 76.1% (active)

Compound: CSC(=S)SC(SC)S(C)(=O)=O (stereo not given)
- growth inhibition [1, 7]: -7%
- growth inhibition [1, 8]: 0%
- growth inhibition ([1]; at 50.0 µM): 98.5% (active)
- growth inhibition [2, 7]: -5%
- growth inhibition [2, 8]: -3%
- growth inhibition ([2]; at 50.0 µM): 99.7% (active)
- growth inhibition [3, 7]: -5%
- growth inhibition [3, 8]: -16%
- growth inhibition ([3]; at 50.0 µM): 99.3% (active)
- growth inhibition [4, 7]: 1%
- growth inhibition [4, 8]: 2%
- growth inhibition ([4]; at 50.0 µM): 99.1% (active)
- growth inhibition [5, 7]: -5%
- growth inhibition [5, 8]: -11%
- growth inhibition ([5]; at 50.0 µM): 99.5% (active)
- growth inhibition [6, 7]: -8%
- growth inhibition [6, 8]: -9%
- growth inhibition ([6]; at 50.0 µM): 99.3% (active)

Compound: O=[N+]([O-])c1ccc(-c2ccc(-c3csc(Nc4ccccc4)n3)o2)cc1
- growth inhibition [1, 7]: 42%
- growth inhibition [1, 8]: 96% (active)
- growth inhibition ([1]; at 50.0 µM): 93.2% (active)
- growth inhibition [2, 7]: 96% (active)
- growth inhibition [2, 8]: 98% (active)
- growth inhibition ([2]; at 50.0 µM): 93.4% (active)
- growth inhibition [3, 7]: 44%
- growth inhibition [3, 8]: 97% (active)
- growth inhibition ([3]; at 50.0 µM): 92.6% (active)
- growth inhibition [4, 7]: 63%
- growth inhibition [4, 8]: 97% (active)
- growth inhibition ([4]; at 50.0 µM): 90.8% (active)
- growth inhibition [5, 7]: 97% (active)
- growth inhibition [5, 8]: 98% (active)
- growth inhibition ([5]; at 50.0 µM): 93% (active)
- growth inhibition [6, 7]: 98% (active)
- growth inhibition [6, 8]: 97% (active)
- growth inhibition ([6]; at 50.0 µM): 90.5% (active)

Compound: CC(/C=C/c1cccs1)=N\NC(=S)NCC(C)C
- growth inhibition [1, 7]: -3%
- growth inhibition [1, 8]: 95% (active)
- growth inhibition ([1]; at 50.0 µM): 95.6% (active)
- growth inhibition [2, 7]: 11%
- growth inhibition [2, 8]: 96% (active)
- growth inhibition ([2]; at 50.0 µM): 96.2% (active)
- growth inhibition [3, 7]: 9%
- growth inhibition [3, 8]: -24%
- growth inhibition ([3]; at 50.0 µM): 97% (active)
- growth inhibition [4, 7]: -2%
- growth inhibition [4, 8]: 96% (active)
- growth inhibition ([4]; at 50.0 µM): 94% (active)
- growth inhibition [5, 7]: -1%
- growth inhibition [5, 8]: 95% (active)
- growth inhibition ([5]; at 50.0 µM): 96.9% (active)
- growth inhibition [6, 7]: 3%
- growth inhibition [6, 8]: 96% (active)
- growth inhibition ([6]; at 50.0 µM): 97% (active)

Compound: COc1cc(C2C=C(c3ccccc3)Oc3cc4c(cc32)OCO4)cc(OC)c1OC (stereo not given)
- growth inhibition [1, 7]: 8%
- growth inhibition [1, 8]: 21%
- growth inhibition ([1]; at 50.0 µM): -30.1%
- growth inhibition [2, 7]: -11%
- growth inhibition [2, 8]: 16%
- growth inhibition ([2]; at 50.0 µM): -39.9%
- growth inhibition [3, 7]: -13%
- growth inhibition [3, 8]: 25%
- growth inhibition ([3]; at 50.0 µM): -7.8%
- growth inhibition [4, 7]: -10%
- growth inhibition [4, 8]: 27%
- growth inhibition ([4]; at 50.0 µM): -5.3%
- growth inhibition [5, 7]: -33%
- growth inhibition [5, 8]: 38%
- growth inhibition ([5]; at 50.0 µM): 11.9%
- growth inhibition [6, 7]: 1%
- growth inhibition [6, 8]: 23%
- growth inhibition ([6]; at 50.0 µM): 3.4%

Compound: COC1=CC(=O)C(C#CCOCc2ccccc2)=CC1=O
- growth inhibition [1, 7]: 12%
- growth inhibition [1, 8]: 99% (active)
- growth inhibition ([1]; at 50.0 µM): 99.1% (active)
- growth inhibition [2, 7]: 0%
- growth inhibition [2, 8]: 99% (active)
- growth inhibition ([2]; at 50.0 µM): 99.2% (active)
- growth inhibition [3, 7]: -6%
- growth inhibition [3, 8]: 79% (active)
- growth inhibition ([3]; at 50.0 µM): 99% (active)
- growth inhibition [4, 7]: -8%
- growth inhibition [4, 8]: 98% (active)
- growth inhibition ([4]; at 50.0 µM): 94.7% (active)
- growth inhibition [5, 7]: -16%
- growth inhibition [5, 8]: 99% (active)
- growth inhibition ([5]; at 50.0 µM): 93% (active)
- growth inhibition [6, 7]: 8%
- growth inhibition [6, 8]: 99% (active)
- growth inhibition ([6]; at 50.0 µM): 98.8% (active)

Compound: S=C1C(=Nc2ccccc2)N(c2ccccc2)/C(=N\c2cccc[n+]2Cc2ccccc2)N1c1ccccc1
- growth inhibition [1, 7]: -17%
- growth inhibition [1, 8]: 89% (active)
- growth inhibition ([1]; at 50.0 µM): 96.6% (active)
- growth inhibition [2, 7]: -10%
- growth inhibition [2, 8]: 99% (active)
- growth inhibition ([2]; at 50.0 µM): 97.9% (active)
- growth inhibition [3, 7]: -1%
- growth inhibition [3, 8]: 72% (active)
- growth inhibition ([3]; at 50.0 µM): 98.7% (active)
- growth inhibition [4, 7]: -17%
- growth inhibition [4, 8]: 48%
- growth inhibition ([4]; at 50.0 µM): 94.5% (active)
- growth inhibition [5, 7]: -20%
- growth inhibition [5, 8]: 85% (active)
- growth inhibition ([5]; at 50.0 µM): 98% (active)
- growth inhibition [6, 7]: -23%
- growth inhibition [6, 8]: 96% (active)
- growth inhibition ([6]; at 50.0 µM): 98.2% (active)

Compound: CCC(=O)/C(=C\c1ccccc1)C(=O)C(C)CN(C)C (stereo not given)
- growth inhibition [1, 7]: 9%
- growth inhibition [1, 8]: 23%
- growth inhibition ([1]; at 50.0 µM): 7%
- growth inhibition [2, 7]: 13%
- growth inhibition [2, 8]: 16%
- growth inhibition ([2]; at 50.0 µM): 17.6%
- growth inhibition [3, 7]: 12%
- growth inhibition [3, 8]: 16%
- growth inhibition ([3]; at 50.0 µM): 26.6%
- growth inhibition [4, 7]: 20%
- growth inhibition [4, 8]: 25%
- growth inhibition ([4]; at 50.0 µM): 25.8%
- growth inhibition [5, 7]: 10%
- growth inhibition [5, 8]: 15%
- growth inhibition ([5]; at 50.0 µM): 33.8%
- growth inhibition [6, 7]: 16%
- growth inhibition [6, 8]: 24%
- growth inhibition ([6]; at 50.0 µM): 51.8%

Compound: COc1ncnc2nc(SC)[nH]c12
- growth inhibition [1, 7]: -1%
- growth inhibition [1, 8]: -2%
- growth inhibition ([1]; at 50.0 µM): 99.7% (active)
- growth inhibition [2, 7]: 1%
- growth inhibition [2, 8]: -2%
- growth inhibition ([2]; at 50.0 µM): 99.8% (active)
- growth inhibition [3, 7]: -1%
- growth inhibition [3, 8]: -4%
- growth inhibition ([3]; at 50.0 µM): 99.6% (active)
- growth inhibition [4, 7]: 0%
- growth inhibition [4, 8]: -2%
- growth inhibition ([4]; at 50.0 µM): 99.7% (active)
- growth inhibition [5, 7]: -1%
- growth inhibition [5, 8]: -4%
- growth inhibition ([5]; at 50.0 µM): 99.7% (active)
- growth inhibition [6, 7]: 0%
- growth inhibition [6, 8]: -4%
- growth inhibition ([6]; at 50.0 µM): 99.5% (active)
